Data on four compounds can be found in PubChem BioAssay (Tox21).

A short description of assay [1]: qHTS assay to identify small molecule agonists of the estrogen related receptor (ERR) signaling pathway from Tox21 library (AID 1224849; calls by dose curve; further: nearly all actives have a fitted effect of over 15% in size). Particulars: ERR reporter cell line, ONE-Glo luciferase, 18 h; at 92.4 µM (top of the series) unless noted. Put shortly: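 ERR reporter cells (NTP line) pre-incubated 6 hours at 37 C, then exposed to compounds for 18 hours at 37 C. ONE-Glo luciferase luminescence was read after 30 minutes at room temperature.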

Assay [2] can be described thus: qHTS RealTime-Glo MT Cell Viability Assay in HepG2 cells - 24 hour (AID 1224867). Further: nearly all actives have a fitted effect of over 50% in size. Put shortly:
(§1)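 Cell number in HepG2 cultures estimated from NanoLuc luminescence generated by metabolic reduction of a prosubstrate by living cells. The homogeneous, nonlytic format allowed repeated reads at 0, 8, 16, 24, 32 and 40 h of compound exposure.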

Assay [3] is described as follows: A CellTox Green Cytotoxicity Assay to monitor cytotoxicity in HEK293 cells - 0 hour (AID 1224869). Further: nearly all actives have a fitted effect of over 50% in size. In outline:
(§2)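 HEK293 cells, 600/well, were preincubated 5 hours and then exposed to compounds at 37 C for up to 40 hours. A cell-impermeant cyanine dye staining dead-cell DNA was read by fluorescence at 0, 8, 16, 24, 32 and 40 h time points.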

The nature of assay [4]: qHTS RealTime-Glo MT Cell Viability Assay in HepG2 cells - 40 hour (AID 1224870). Further: nearly all actives have a fitted effect of over 50% in size. Put shortly: (§3)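 HepG2 cells mixed with RealTime-Glo MT reagents (NanoLuc plus cell-permeant prosubstrate) were seeded at 600 cells/well, incubated 5 h at 37 C/5% CO2, then pinned with compounds in DMSO; nonlytic luminescence tracked viability during 40 h treatment.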
A general note: qHTS replaces the single test concentration by a dilution series.

Assay [5] in a line: A CellTox Green Cytotoxicity Assay to monitor cytotoxicity in HEK293 cells - 40 hour (AID 1224871). Further: nearly all actives have a fitted effect of over 45% in size. In outline:
as §2

The nature of assay [6]: A CellTox Green Cytotoxicity Assay to monitor cytotoxicity in HEK293 cells - 24 hour (AID 1224875). Further: nearly all actives have a fitted effect of over 45% in size. Put shortly:
as §2

Assay [7] can be described thus: A CellTox Green Cytotoxicity Assay to monitor cytotoxicity in HepG2 cells - 16 hour (AID 1224876). Further: nearly all actives have a fitted effect of over 45% in size. In outline: (§4)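 HepG2 cells, 600/well, preincubated 5 h with CellTox Green dye, then exposed to Tox21 compounds in DMSO at 37 C for up to 40 h. Dead-cell DNA fluorescence read at the indicated time point.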
A short description of assay [8]: qHTS RealTime-Glo MT Cell Viability Assay in HepG2 cells - 32 hour (AID 1224877). Further: nearly all actives have a fitted effect of over 55% in size. Put shortly:
as §1

A short description of assay [9]: A CellTox Green Cytotoxicity Assay to monitor cytotoxicity in HepG2 cells - 24 hour (AID 1224878). Further: nearly all actives have a fitted effect of over 45% in size. In outline: as §4
Assay [10] in a line: qHTS RealTime-Glo MT Cell Viability Assay in HEK293 cells - 0 hour (AID 1224880). In outline:
(§5)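 600 cells/well were plated with the nonlytic NanoLuc/prosubstrate reagent, pre-incubated 5 h, then given 23 nL of compound in DMSO. Incubation at 37 C for 40 h, with luminescence from viable-cell-reduced substrate read repeatedly from 0 h.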

Assay [11] can be described thus: qHTS assay to identify small molecule agonists of H2AX (AID 1224845; active means well fitted activation curve with a large enough effect in the signal ratio in the repeat runs, not every such curve was filed as active; the % refers to the signal ratio; further: potency means the concentration at half of the fitted maximal effect). Put shortly: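 Wild-type CHO-K1 cells plated overnight, then exposed 3 hr at 37C to compounds at 15 concentrations (0.76% DMSO). Lysed, then HTRF anti-pH2AX(S139)-cryptate/anti-H2AX-d2 detection after 24 hr at room temperature; emissions 665 and 620 nm.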
Assay [12] is described as follows: qHTS assay to identify small molecule agonists of H2AX - cell viability counter screen (AID 1224847; calls by dose curve; further: top concentration of the series differs between compounds; nearly all actives have a fitted effect of over 30% in size). In outline:
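CHO-K1 cells plated overnight at 37C, then exposed 3 h at 37C to compounds at 15 concentrations (0.76% DMSO final). Viability by CellTiter-Glo luminescence after 30 min at room temperature.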

The nature of assay [13]: qHTS RealTime-Glo MT Cell Viability Assay in HEK293 cells - 32 hour (AID 1224868). Further: top concentration of the series differs between compounds; nearly all actives have a fitted effect of over 50% in size. In outline:
(§6)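 Homogeneous bioluminescent viability format in HEK293 cells (600 cells/well). Following 5 h at 37 C/5% CO2, 23 nL compound was pintooled; the signal was measured repeatedly during 40 h incubation.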

Assay [14] is described as follows: qHTS RealTime-Glo MT Cell Viability Assay in HepG2 cells - 8 hour (AID 1224873). Further: nearly all actives have a fitted effect of over 55% in size. Put shortly: as §3
Assay [15] is described as follows: qHTS RealTime-Glo MT Cell Viability Assay in HEK293 cells - 40 hour (AID 1224874). Further: nearly all actives have a fitted effect of over 50% in size. Particulars: RealTime-Glo luminescence; max response: active compounds read low. Put shortly: as §5
Assay [16] can be described thus: A CellTox Green Cytotoxicity Assay to monitor cytotoxicity in HepG2 cells - 40 hour (AID 1224879). Further: nearly all actives have a fitted effect of over 40% in size. Put shortly:
as §4

The nature of assay [17]: qHTS RealTime-Glo MT Cell Viability Assay in HEK293 cells - 16 hour (AID 1224872). Put shortly:
as §6

Results filed as inconclusive are left out. Calls of active or inactive are those of the source. Unless noted, the call rests on the fitted dose curve; in most records, active means well fitted curve in the direction sought with a large enough effect in the repeat runs; inconclusive means weak or mixed curves; inactive means no such curve, though single readings can be large; an effect the other way counts as inactive or inconclusive.
On the % scale 0 is the no-effect control and ±100 the full control effect.

Consider `Nc1ccc(N=Nc2ccccc2)cc1`, for which the activity change, positive = activation in [1] was 69.2% (active). For the same compound, the Potency result in assay [2], in [3], in [4], in assay [5], in assay [6] and in [7] was “inactive” throughout. For the same compound, the Potency result in [8], in [9] and in assay [10] was “inactive” throughout.

As for `O.O.O.O=C([O-])[C@H]([O-])[C@@H]([O-])C(=O)[O-].O=C([O-])[C@H]([O-])[C@@H]([O-])C(=O)[O-].[K+].[K+].[Sb+3].[Sb+3]`, in [11], the Potency was 114 µM (active). Besides, the Potency entry in assay [12], in assay [3], in [4], in assay [6], in assay [7] and in assay [9] was “inactive” each time. Moreover, in assay [10], the Potency entry was “inactive”.

Turning to `CC(C)C(Nc1ccc(C(F)(F)F)cc1Cl)C(=O)OC(C#N)c1cccc(Oc2ccccc2)c1` (stereo unspecified), the Potency entry in assay [11], in [12], in [2], in assay [13], in assay [3] and in assay [4] was “inactive” in each case. For the same compound, the Potency result in [5], in [14], in assay [6], in [7], in assay [8] and in [9] was “inactive” in each case. Besides, the Potency entry in [16] and in assay [10] was “inactive” in each case. In addition, the max response in assay [15] is -20.4% (inactive).

On to `CCCCC/C=C\C/C=C\C/C=C\C/C=C\CCCC(=O)NCC(=O)O`, for which the Potency result in assay [2], in assay [13], in assay [3], in assay [4], in [5] and in [17] was “inactive” throughout. The Potency entry in assay [14], in assay [6], in assay [7], in assay [8], in assay [9] and in [16] was “inactive” in each case. The max response in assay [15] is -10.5% (inactive).
